Compounds with a hit are over-represented: about 0.38% of the library has one in this group of screens.
Rac1 act GTP bind – GTP binding modulators of activated mutant Rac1, primary screen, biochemical, bead-based flow cytometry, multiplex, fluorescent GTP; Ras-related C3 botulinum toxin substrate 1 (Homo sapiens), P63000; GST-Rac1 activated beads; actives lie on both sides; 100% means binding = to untreated wells; percent activity (GTP binding), % at 10 µM; actives 0.11% (n = 190,000);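 active = GTP binding at least 20 percentage points away from the 100% baseline, in either direction, so actives lie on both sides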
Rac1 wt GTP bind – wildtype Rac1 GTP binding modulators, primary screen, biochemical, GST-Rac1 beads, flow cytometry, multiplex; fluorescent GTP binding; actives lie on both sides; 0 = cold GTP competed, 100 = untreated; GTP binding activity (% of control), % at 10 µM; actives 0.27% (n = 190,000);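 active = GTP binding activity at least 20 points away from the 100% control level, either lower or higher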
HRas wt GTP – modulators of GTP binding to HRas wildtype, primary screen, biochemical, bead-based flow cytometry, multiplex; GTP binding activity, % at 10 µM; GST-Ras wt beads, Bodipy-FL-GTP binding; actives lie on both sides; actives 0.14% (n = 190,000);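 active = GTP binding activity at least 20% away from the 100% baseline, either lowered as inhibitor or raised as activator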;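 note: 0% = unlabeled GTP competition control and 100% = no-compound control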
Target sequence (P01112 whole entry, looked up): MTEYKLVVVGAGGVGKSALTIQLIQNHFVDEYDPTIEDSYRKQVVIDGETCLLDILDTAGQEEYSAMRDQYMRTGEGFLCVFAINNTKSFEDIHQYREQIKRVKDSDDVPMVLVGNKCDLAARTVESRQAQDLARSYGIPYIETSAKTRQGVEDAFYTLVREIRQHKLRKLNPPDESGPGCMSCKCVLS
Rab7 wt GTP bind – modulators of GTP binding to Rab7, primary screen, biochemical, wildtype, multiplex bead flow cytometry; Rab7 GTPase wild type (dog), Bodipy-FL-GTP binding; GST-Rab7 beads, fluorescent GTP binding; actives lie on both sides; untreated = 100%, excess cold GTP = 0%; GTP binding activity (percent of control), % at 10 µM; actives 0.055% (n = 190,000); AID 758, 2007;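 active = fluorescent GTP binding to Rab7 beads changed by at least 20 points from the 100% baseline, either direction, mostly lower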;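 note: median green fluorescence of bound Bodipy-FL-GTP per Rab7 bead population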
Cdc42 wt – modulators of GTP binding to wildtype Cdc42, primary screen, biochemical, multiplex bead flow cytometry, Bodipy-GTP | actives 0.2% (n = 190,000) | percent activity (GTP binding), % at 10 µM | GST-Cdc42 beads; actives lie on both sides | Cell division control protein 42 homolog (Homo sapiens), P60953 | AID 761, 2007;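 active = percent activity GTP binding at least 20 points away from the 100% baseline, either down as inhibitor or up as activator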;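 note: median bead fluorescence of bound Bodipy-FL-GTP at 100 nM; 0% = excess unlabeled GTP control and 100% = no compound control; below 100% means less GTP binding so inhibitor and above means activator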
Target sequence (P60953 whole entry, looked up): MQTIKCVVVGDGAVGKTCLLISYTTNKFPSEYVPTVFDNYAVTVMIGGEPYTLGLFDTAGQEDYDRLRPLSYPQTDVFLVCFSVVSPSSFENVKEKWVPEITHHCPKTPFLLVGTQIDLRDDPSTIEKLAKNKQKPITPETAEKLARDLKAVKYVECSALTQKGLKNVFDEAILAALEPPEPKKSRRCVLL
Rab2A wt mod – modulators of GTP binding to Rab2A wildtype, primary screen, biochemical, dog, bead-based flow cytometry, multiplex. GST-Rab2 wt beads, Bodipy-GTP binding. GTP binding activity, % at 10 µM. actives 0.19% (n = 190,000). AID 760, 2007;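 active = GTP binding activity at least 20 points away from 100%, either lowered or raised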;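 note: 0% = beads with excess unlabeled GTP and 100% = no-compound control corrected for plate trend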
Starred values were filed as active, the others as inactive; [ ] = remark or other dose.

SMILES | Rac1 act GTP bind | Rac1 wt GTP bind | HRas wt GTP | Rab7 wt GTP bind | Cdc42 wt | Rab2A wt mod
COc1cc(C)c2c(c1C=O)Oc1c(c(C)c(O)c3c1C(O)OC3=O)OC2=O (stereo unspecified) | 76* | 80 | 81 | 84 | 78* | 80
CC(C)NC(=O)C12CC3CC(C1)CC(n1cnc(Cl)n1)(C3)C2 | 105 | 121*[activator] | 106 | 105 | 111 | 107
Cc1ccc(NC(=O)Nc2ccnc(-c3cccnc3)n2)cc1 | 86 | 83 | 67* | 87 | 65* | 64*
O=c1c2ccccc2nc2c3ccccc3cnn12 | 83 | 65* | 77* | 83 | 78* | 77*
CCc1ccccc1NC(=O)N1C2CCCC1CC(NC(C)=O)C2 (stereo unspecified) | 107 | 139*[activator] | 104 | 95 | 126*[activator] | 108
CCOC(=O)C1(Cc2cccc(OC)c2)CCN(Cc2cccc(OC)c2O)CC1 | 97 | 102 | 101 | 102 | 99 | 99
O=C(N/N=C/c1ccc([N+](=O)[O-])o1)c1cn(-c2ccccc2)nc1-c1ccccc1 | 92 | 82 | 85 | 96 | 89 | 83
CCCOc1ccc(C(CC(=O)O)NC(=O)c2sc3ccccc3c2Cl)cc1 (stereo unspecified) | 69* | 76* | 77* | 93 | 72* | 75*
COC(=O)c1ccc(CSc2nnc(NC(=O)C3CC(=O)N(c4ccc5c(c4)OCCO5)C3)s2)cc1 (stereo unspecified) | 98 | 103 | 100 | 97 | 105 | 97
Cc1c(CCC(=O)O)c(=O)oc2cc(O)ccc12 | 99 | 100 | 101 | 102 | 102 | 98
Cc1nnc2ccc(-c3cccc(NC(=O)c4ccc(Br)o4)c3)nn12 | 90 | 79* | 86 | 91 | 88 | 86
CCOc1ccc(-n2c(C)nc3cc(C(=O)NCc4ccc5c(c4)OCO5)ccc32)cc1 | 79* | 77* | 80 | 86 | 77* | 71*
CC(=O)Oc1c(-c2ccco2)oc2ccccc2c1=O | 92 | 91 | 95 | 99 | 90 | 93
Cc1cc([N+](=O)[O-])ccc1N=Nc1c(N)[nH]n(-c2ccccc2)c1=O | 87 | 78* | 91 | 99 | 88 | 90
O=C(O)COc1ccccc1/C=N/NC(=O)c1cccc(S(=O)(=O)Nc2cccc(Cl)c2)c1 | 82 | 75* | 87 | 94 | 82 | 82
CCOC(=O)C1(Cc2cccc(OC)c2)CCN(CC2CC=CCC2)CC1 (stereo unspecified) | 97 | 101 | 99 | 101 | 100 | 99
O=C(CCCCCNc1nc(=S)[nH]c2ccccc12)NCCc1ccc(Cl)cc1 | 92 | 87 | 92 | 101 | 91 | 90
CCOc1ccc2nc(NC(=O)CSc3nc(-c4ccccc4)c(C#N)c(=O)[nH]3)sc2c1 | 78* | 82 | 85 | 95 | 82 | 87
CC(=O)OCC(=O)NCC(=O)c1c[nH]c2ccccc12 | 100 | 108 | 103 | 97 | 107 | 103
CC(C)Cc1csc(NC(=O)c2ccc(Cl)cc2)c1C(=O)O | 90 | 92 | 91 | 95 | 94 | 89
Cc1ccc(NC(=S)NNC(=O)c2ccccc2O)c(C)c1 | 96 | 100 | 98 | 106 | 101 | 102
CCOC(=O)c1cnc2c(C#N)cnn2c1N | 86 | 73* | 72* | 88 | 77* | 73*
COc1cc(C(=O)NCCCNc2nc3cc(C)c(C)cc3cc2C#N)cc(OC)c1OC | 97 | 102 | 102 | 104 | 104 | 105
N#Cc1c2c(c(-c3ccccc3Cl)[nH]c1=S)CCCC2 | 80 | 80 | 85 | 91 | 79* | 86
C/C(=N\NC(=S)NCc1ccccc1)c1ccc(C)o1 | 93 | 97 | 96 | 94 | 94 | 94
SMILES | Rac1 act GTP bind | Rac1 wt GTP bind | HRas wt GTP | Rab7 wt GTP bind | Cdc42 wt | Rab2A wt mod
O=C(COc1cc(Cl)ccc1Cl)Nc1nnc(CC(=O)N2CCOCC2)s1 | 86 | 87 | 70* | 86 | 71* | 72*
COc1ccc(C(=O)c2nccc3ccccc23)cc1 | 95 | 95 | 95 | 100 | 95 | 95
COC(=O)/C=C/C(=O)Nc1cccnc1 | 99 | 103 | 99 | 96 | 101 | 101
Cc1ccccc1NC(=O)COC(=O)c1ccc(S(C)(=O)=O)c([N+](=O)[O-])c1 | 82 | 92 | 91 | 99 | 83 | 94
CC(=O)Nc1ccc(NC(=O)CCn2nnc3ccccc32)cc1 | 101 | 102 | 32* | 39* | 86 | 35*
ClCc1nnc(-c2cc3c(s2)CCCC3)o1 | 94 | 98 | 97 | 105 | 99 | 99
Cc1ccc(-c2nnc(CCC(=O)NCC3C4CC5CC(C4)CC3C5)o2)s1 (stereo unspecified) | 95 | 99 | 99 | 102 | 96 | 97
Cn1cccc1/C=C1\SC(=S)N(NC(=O)c2ccccc2Cl)C1=O | 89 | 78* | 89 | 90 | 88 | 83
NC1=NC(=O)/C(=C/c2cn(CCC(=O)O)nc2-c2ccc(F)cc2)S1 | 100 | 96 | 97 | 98 | 97 | 98
C/C(=N\NC(=O)c1ccc(Cl)c(S(=O)(=O)Nc2ccccc2Cl)c1)c1ccncc1 | 87 | 73* | 87 | 91 | 86 | 86
O=C(Nc1nnc(CC(=O)N2CCOCC2)s1)c1cccs1 | 99 | 107 | 102 | 102 | 104 | 102
O=C1N/C(=C/c2ccc(N3CCOCC3)o2)C(=O)N1c1cccc(Cl)c1 | 97 | 100 | 100 | 106 | 101 | 99
Cc1cn2c(nc(=O)c3cccnc32)s1 | 89 | 76* | 86 | 92 | 85 | 83
O=C(COC(=O)C12CC3CC(CC(Br)(C3)C1)C2)Nc1cccnc1Cl | 97 | 100 | 96 | 97 | 99 | 96
O=C1CC(c2ccc(F)cc2)Sc2ccccc2N1 (stereo unspecified) | 109 | 129*[activator] | 114 | 111 | 116 | 106

Bioassay records as filed in PubChem BioAssay.
